Measurements as given in PubChem BioAssay (NCI).
The panel holds about 79,000 compounds, 15% with a hit somewhere; the sample as a whole holds those more often. Values without a mark were called inactive. The source made the active and inactive calls. Rule as the data show it: active = growth inhibition above about 70%; inactive = the rest.

How the values were obtained:
[1] = NCI Yeast Anticancer Drug Screen. Data for the rad50 strain (AID 155);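 also: 0% = growth of vehicle-only cultures of the same strain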; conditions: S. cerevisiae rad50 strain growth inhibition, stronger effect = higher value
Outline: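 Growth of the mutant yeast was measured after compound exposure and referenced to vehicle-treated cultures.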

[2] = NCI Yeast Anticancer Drug Screen. Data for the mec2-1 strain (AID 157); conditions: S. cerevisiae mec2-1 strain, stronger effect = higher value
Outline: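 Growth inhibition is read against vehicle-treated controls after compound exposure of the mec2-1 yeast strain, which is defective in DNA damage repair or cell cycle control.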

[3] = NCI Yeast Anticancer Drug Screen. Data for the sgs1 mgt1 strain (AID 161);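 also: 0% = growth of cultures given vehicle only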; conditions: S. cerevisiae sgs1 mgt1 strain, stronger effect = higher value
Outline: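 Compounds are added to genetically altered yeast, and growth is compared with cultures given vehicle alone to give percent inhibition.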

[4] = NCI Yeast Anticancer Drug Screen. Data for the cln2 rad14 strain (AID 165);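 also: 0% = growth equal to vehicle treated cultures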; conditions: S. cerevisiae cln2 rad14 strain, stronger effect = higher value
Outline: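 Growth inhibition, relative to vehicle-treated controls, is the read-out. The test organism is a yeast strain with defined genetic alterations, cln2 rad14.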

[5] = NCI Yeast Anticancer Drug Screen. Data for the bub3 strain (AID 167); conditions: S. cerevisiae bub3 mutant strain, stronger effect = higher value
Outline: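 Whole-cell yeast assay. The mutant strain was incubated with compounds, and growth inhibition was determined by comparison with vehicle-treated cells.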

[6] = NCI Yeast Anticancer Drug Screen. Data for the mlh1 rad18 strain (AID 175); conditions: S. cerevisiae mlh1 rad18 strain growth inhibition, stronger effect = higher value
Outline: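 Cells of a genetically altered yeast strain, deficient in DNA damage repair, were treated with compound. Their growth was then compared with that of vehicle-treated cultures to give inhibition.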

[7] = at 5.0 µM (retest, dose inferred, filed as 0.5)
[8] = at 50.0 µM (retest, dose inferred, filed as 5.0)

Compound	growth inhibition [1, 7]	growth inhibition [1, 8]	growth inhibition ([1]; at 50.0 µM)	growth inhibition [2, 7]	growth inhibition [2, 8]	growth inhibition ([2]; at 50.0 µM)	growth inhibition [3, 7]	growth inhibition [3, 8]	growth inhibition ([3]; at 50.0 µM)	growth inhibition [4, 7]	growth inhibition [4, 8]	growth inhibition ([4]; at 50.0 µM)	growth inhibition [5, 7]	growth inhibition [5, 8]	growth inhibition ([5]; at 50.0 µM)	growth inhibition [6, 7]	growth inhibition [6, 8]	growth inhibition ([6]; at 50.0 µM)
O=c1cc2cccccc-2cc1O	-132%	94% (active)	87.2% (active)	-42%	95% (active)	70% (active)	-48%	96% (active)	83.5% (active)	-43%	89% (active)	86% (active)	-65%	95% (active)	91.5% (active)	-130%	95% (active)	86.3% (active)
O=C(Nc1ccc(C2=NCCN2)cc1)c1ccc(C(=O)Nc2ccc(C3=NCCN3)cc2)c(Cl)c1	42%	97% (active)	51.2%	25%	98% (active)	78.7% (active)	57%	99% (active)	76% (active)	43%	96% (active)	80% (active)	54%	98% (active)	68.5%	35%	95% (active)	87.8% (active)
CC(C(=O)NN)C(O)C(C)(C)O (stereo not given)	3%	-5%	58.7%	-5%	-10%	3.8%	1%	3%	-7.4%	1%	-9%	-47.5%	-2%	1%	-5.85%	7%	4%	6.05%
Cc1cc2ccccc2c[n+]1Cc1ccc2ccccc2n1	-6%	-1%	53.6%	9%	45%	29.4%	-13%	12%	65.4%	-8%	-24%	21.6%	-5%	23%	49.3%	1%	41%	69.3%
C=CCOCC(C)OC(=O)C(C)C (stereo not given)	-162%	-158%	55.7%	-46%	-52%	-6.9%	-63%	-63%	18.3%	-60%	-62%	49%	-71%	-78%	11.8%	-140%	-117%	63.2%
CCCCCCCCCCCCCCC(O)C[N+](C)(CCO)CCO (stereo not given)	29%	98% (active)	86.6% (active)	22%	99% (active)	87.7% (active)	32%	99% (active)	88.8% (active)	10%	98% (active)	88.3% (active)	28%	99% (active)	86% (active)	32%	98% (active)	88.9% (active)
O=C1C=CC(=O)c2nc3ccccc3nc21	5%	98% (active)	85.3% (active)	2%	99% (active)	83.2% (active)	1%	98% (active)	50.6%	-1%	99% (active)	-16.7%	-1%	98% (active)	90.1% (active)	16%	97% (active)	91% (active)
COC(=O)N/N=C(\c1ccc(O)cc1)C(C)C1(O)C(=O)Nc2ccccc21 (stereo not given)	-16%	35%	-19.5%	6%	20%	7.45%	7%	26%	16.9%	-2%	23%	-30.2%	1%	34%	-0.8%	-3%	28%	14.2%
O=[N+]([O-])c1cccc2c1[nH]c1c(-c3ccccc3)nccc12	2%	83% (active)	87.8% (active)	4%	83% (active)	47.8%	4%	93% (active)	81% (active)	0%	67%	80.3% (active)	1%	67%	40%	0%	89% (active)	89.8% (active)
c1ccc(B2OC(c3ccccc3)C(c3ccccc3)O2)cc1 (stereo not given)	-19%	-12%	3.35%	-18%	-21%	-0.45%	-7%	-9%	10.8%	24%	7%	5.85%	-4%	-3%	11.2%	-13%	9%	8.85%
